M1 PAM parental: counter-screen for M1 PAMs: effect in parental CHO-K1 cells. 360,000 compounds, 0.02% hits. AID 602247. ATP EC20, Fluo-8 calcium fluorescence; 0% at ATP EC20, 100% at ATP max. activation, % at 3 µM;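 active = activation above the run cutoff, the mean activation of all test compounds plus 3 SD, cut at about 40% in these data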;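 note: peak over basal fluorescence ratio in a 140 s read after ATP addition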
CHRM1 PAM: human CHRM1 positive allosteric modulation; CHO-K1 hM1, Fluo-8 calcium fluorescence, ACh EC20; 0% = ACh EC20, 100% = maximal ACh; 360,000 compounds, 0.088% hits; activation, % at 3 µM; in the data active = activation above about 19%, passing the limit was not always enough
Target sequence (P11229 whole entry, looked up): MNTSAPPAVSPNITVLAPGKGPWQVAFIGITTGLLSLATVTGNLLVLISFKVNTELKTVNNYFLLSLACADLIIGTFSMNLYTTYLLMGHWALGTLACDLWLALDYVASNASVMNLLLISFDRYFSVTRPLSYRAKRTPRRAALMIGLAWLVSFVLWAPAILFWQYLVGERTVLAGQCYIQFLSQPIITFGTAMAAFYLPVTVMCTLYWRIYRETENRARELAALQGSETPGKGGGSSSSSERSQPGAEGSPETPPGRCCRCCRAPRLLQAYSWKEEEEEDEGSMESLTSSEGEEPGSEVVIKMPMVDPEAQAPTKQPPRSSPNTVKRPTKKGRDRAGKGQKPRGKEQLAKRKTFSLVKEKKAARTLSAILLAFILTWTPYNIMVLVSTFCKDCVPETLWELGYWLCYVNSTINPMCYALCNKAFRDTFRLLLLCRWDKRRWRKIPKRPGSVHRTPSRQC
CHO-K1 Ca ag: nonselective activator or artifact in parental CHO-K1 cells | 360,000 compounds, 0.48% hits | AID 602248 | activation, % at 3 µM | Fluo-8 calcium fluorescence; scaled to maximal ATP response, vehicle zero; in the data active = activation above about 15%;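 note: untransfected CHO-K1 host cells lacking M1 receptor as counterscreen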
CHRM1 agonist: activates human CHRM1 receptor | activation, % at 3 µM | CHO-K1 hM1, Fluo-8 calcium fluorescence, agonist mode; 0% DMSO, 100% acetylcholine EC100 | 360,000 compounds, 0.33% hits;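 active = activation above the run's mean compound activation plus 3 SD, cut at about 16% in these data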;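 note: peak over basal fluorescence ratio within a 140 s kinetic read after compound addition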
CHO-K1 Ca antag: M1 antagonist counterscreen hit in parental CHO-K1 cells | ATP-induced calcium, Fluo-8 fluorescence | inhibition, % at 3 µM | 360,000 compounds, 0.6% hits | AID 602250;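 active = inhibition above a per-plate cutoff, the plate's mean sample inhibition plus 3 SD, cut at about 24% in these data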;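 note: 0% = DMSO plus EC80 ATP and 100% = DMSO alone without ATP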
M1 antag: blocks human M1 muscarinic receptor; inhibition, % at 3 µM; CHO-K1 hM1, Fluo-8 calcium fluorescence, ACh EC80 antagonist; 360,000 compounds, 1.3% hits; AID 588852;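 active = percent inhibition above its own plate's cutoff, namely the mean of that plate's compound wells plus 3 SD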;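 note: peak over basal fluorescence ratio during 140 s after agonist addition; 0% = ACh EC80 plus DMSO and 100% = DMSO alone without agonist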
* marks the source's active call; other numbers are inactive results; . = no result given. Shown are actives, neighbours in structure and some others; about 2.3% of the full set was active somewhere.

SMILES	M1 PAM parental	CHRM1 PAM	CHO-K1 Ca ag	CHRM1 agonist	CHO-K1 Ca antag	M1 antag
COc1ccc(/C=C2/Sc3ccc(C(=O)N4CCOCC4)cc3NC2=O)cc1OC	13.6	4.3	1.6	0.3	-20.7	-3.7
COc1cc(C2C(C#N)=C(N)N(Nc3ccccc3)C3=C2C(=O)CC(C)(C)C3)ccc1OCc1cccc(F)c1 (stereo not given)	-9.0	-3.4	-0.3	-2.9	32.9*	10.3
O=C(COC(=O)c1cc(-c2ccccn2)nc2ccccc12)Nc1ncc(C(F)(F)F)cc1Cl	13.5	-6.8	0.2	-3.4	-14.2	-2.3
CCOC(=O)C1=C(NC(=S)NC(=O)c2ccccc2)c2ccccc2CC1C(C)C (stereo not given)	10.0	2.0	1.7	-1.7	-12.8	-20.3
Cc1cccc(C)c1NC(=O)C(c1ccccc1OC(F)(F)F)N1CCN(C/C=C/c2ccccc2)CC1 (stereo not given)	18.6	-4.6	1.6	-6.1	-16.9	-4.4
CCOC(=O)C1CCN(CCCSc2ccc(Cl)cc2)CC1	-10.8	-19.0	0.6	-10.9	1.6	28.4*
CCCCN(C)c1c(C)nc2ccc(C(=O)Nc3cc(-c4ccccc4)ccc3OC)cn12	8.7	7.5	-0.5	1.4	1.6	-10.2
O=C1CC(c2ccccc2)CC(O)=C1C=NCCN1CCNCC1 (stereo not given)	14.3	-7.4	0.4	10.1	-3.2	25.2*
COC(=O)C1=C(C)NC(C)=C(C(=O)OC)C1c1ccc(-c2cccc([N+](=O)[O-])c2)o1	1.4	12.0	0.9	-1.2	11.7	-19.2
CC1C(=O)N(Cc2cn(Cc3ccco3)nn2)CCS(=O)(=O)N1Cc1ccc(-c2ccccc2)cc1 (stereo not given)	15.4	11.4	0.2	-2.5	-17.3	-16.0
O=C(c1ccco1)N1CCN(c2ccc(Cl)cc2)CC1	15.2	6.1	0.9	11.8	-6.9	-11.1
COc1ccc(CNc2ccc(Br)cc2)cc1	16.1	0.6	0.7	-4.2	-11.8	-1.2
O=C(CN1CCN(c2ccccc2O)CC1)Nc1ccc2c(c1)OCCCO2	6.9	2.2	0.1	-3.0	-15.4	0.2
CCOC(=O)c1c(NC(C)=O)sc2c1CCCNC2=O	-9.8	9.1	-0.3	6.7	26.4*	-6.1
CCOc1ccc(CCNC(=O)CSc2ncn[nH]2)cc1OCC	11.8	8.6	0.5	-3.0	-4.0	-15.0
Cc1ccc(NC(=S)NC2CCSc3ccccc32)cc1C (stereo not given)	-8.9	-22.1	0.8	-4.6	14.5	79.1*
COC(=O)Cn1nc(-c2ccc(C)c(S(=O)(=O)N(C)C)c2)c2ccccc2c1=O	8.1	6.5	0.5	-1.5	0.7	-9.7
Cc1cc(C(=O)COC(=O)c2n[nH]c3ccccc23)c(C)n1C	27.2	8.6	2.1	-2.0	-10.0	-12.9
Cc1[nH]c(C)c(S(=O)(=O)N(Cc2ccccc2)C(C)C)c1C(=O)N1CCCC1	-17.3	-9.9	0.1	-3.4	-1.2	12.3
Cc1nc(SCc2c(F)cccc2Cl)c2c(=O)n(C)c(=O)n(C)c2n1	13.5	6.5	0.1	-4.4	2.5	2.7
C[C@H](NC(=O)[C@@H]1CSC2c3ccccc3C(=O)N21)C(=O)NC1CCCCC1 (stereo not given in full)	10.1	6.7	0.3	-1.7	-6.4	-7.7
CN(C)C(C)(C)C#CC(O)(c1ccccc1)c1ccccc1	2.6	-23.6	0.3	-5.9	-9.2	100.1*
CS(=O)(=O)N1CCN(C(=O)c2cc(-c3ccncc3)nc3ccc(Cl)cc23)CC1	3.4	-14.4	5.1	2.5	5.2	30.7*
CCCNC(=O)c1cc(C2CCCCN2C(=O)CCCc2ccccc2)on1 (stereo not given)	-23.7	-9.8	0.5	-6.4	24.7*	10.1
Cc1ccc(CNC(=O)CCNC(=O)c2ccc([N+](=O)[O-])cc2)cc1	3.3	-0.8	-0.1	-2.7	-5.3	3.8
O=S(=O)(NN=C1CCCCCCC1)c1ccccc1	-5.7	3.7	0.1	-4.7	2.5	-10.6
CCc1nnc(N2C(=O)c3cccc4cccc(c34)C2=O)s1	11.0	5.1	-0.7	-2.5	-2.0	-2.3
CCN1CCN(C(=O)c2ccccc2N(Cc2ccccc2)S(=O)(=O)c2ccc(C)cc2)CC1	6.3	-9.2	0.9	27.6*	0.7	9.5
CCCCOc1ccc(C(=O)NCC(=O)N2CCN(Cc3ccc4c(c3)OCO4)CC2)cc1	-18.7	-15.7	1.8	-6.2	5.0	29.6*
CC(=O)c1ccccc1Oc1cc(NN2CCCCC2)c([N+](=O)[O-])cc1[N+](=O)[O-]	12.2	-34.7	-0.3	-11.1	-8.6	36.3*
